DT40 TDP1 CPT = DT40-hTDP1 cell growth loss with CPT. chicken DT40 Tdp1-/-;hTDP1 cells + 20 nM CPT, ATP luminescence, 48 h. Potency, µM (series often up to 46.2 µM), inactives show at the top dose activity change, negative = growth inhibition, hits mostly inhibitors. 12% of 420,000 active. AID 686979; also: potency is read from the fitted curve at half-maximal effect; nearly all actives have a fitted effect of over 55% in size
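Cell growth measured by CellTiter-Glo luminescence after a minimum 48 h, 37 C compound exposure with 20 nM CPT in Tdp1-knockout DT40 cells stably expressing hTDP1, seeded 400/well; qHTS titration format.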
12-LOX inh = inhibitors of human 12S-lipoxygenase ALOX12; P18054; purified 12hLO, xylenol orange hydroperoxide absorbance; Potency, µM (titrated, usually from 108 µM), for the others: at the highest dose activity change, negative = inhibition, actives largely listed as inhibitors; 1.1% of 580,000 active; AID 1671190; also: potency is read from the fitted curve at half-maximal effect
Target sequence (P18054 whole entry, looked up): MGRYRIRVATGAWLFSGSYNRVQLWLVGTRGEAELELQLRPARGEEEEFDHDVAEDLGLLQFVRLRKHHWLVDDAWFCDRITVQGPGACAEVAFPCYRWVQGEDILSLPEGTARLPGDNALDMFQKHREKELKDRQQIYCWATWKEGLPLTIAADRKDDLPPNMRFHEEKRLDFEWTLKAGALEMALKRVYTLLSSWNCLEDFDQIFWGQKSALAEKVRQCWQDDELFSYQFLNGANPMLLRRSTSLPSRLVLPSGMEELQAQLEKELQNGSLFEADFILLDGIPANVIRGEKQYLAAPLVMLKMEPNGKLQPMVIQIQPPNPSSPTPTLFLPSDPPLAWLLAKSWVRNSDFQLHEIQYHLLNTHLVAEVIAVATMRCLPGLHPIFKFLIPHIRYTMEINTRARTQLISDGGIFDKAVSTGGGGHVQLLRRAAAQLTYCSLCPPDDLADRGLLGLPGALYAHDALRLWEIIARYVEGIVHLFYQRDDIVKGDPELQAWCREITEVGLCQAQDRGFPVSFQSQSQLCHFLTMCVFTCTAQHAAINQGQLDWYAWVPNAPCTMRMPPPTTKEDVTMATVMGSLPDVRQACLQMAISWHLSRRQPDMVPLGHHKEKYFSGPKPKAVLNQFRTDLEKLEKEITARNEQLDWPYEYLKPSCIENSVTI
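Purified human 12hLO at 150 nM in 25 mM Hepes, 0.01% Triton X-100, pH 7.0, preincubated 15 min at room temperature with compound. Reaction started with 40 uM arachidonic acid, 30 min at room temperature. Hydroperoxide measured by Fe-xylenol orange, 573/405 nm absorbance ratio.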
HT1080 IDH1KD tx = toxicity to HT-1080 IDH1 knockdown cells (counter line); HT-1080 IDH1 knockdown viability, ATP luminescence, 48 h; Potency, µM (highest dose often 46.1 µM), for the others: at the top dose activity, negative = toxicity, usual class: cytotoxic; 2% of 360,000 active; AID 686971;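 also: potency is read from the fitted curve at half-maximal effect; 0% = DMSO wells and -100% = cell-free medium wells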
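IDH1KD HT-1080 cells, 750/well, RPMI + 5% FBS; compound pinned after 2 h settling; 48 h, 37 °C; CellTiter-Glo luminescence; % activity normalised to DMSO and no-cell wells; curves fitted, classed by r2 and efficacy.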
DT40 TDP1 no CPT = qHTS for Inhibitors of human tyrosyl-DNA phosphodiesterase 1 (TDP1): qHTS in cells in absence of CPT | Potency, µM (top dose mostly 46.2 µM), for the others: at the top dose activity change, negative = growth inhibition, actives largely listed as inhibitors | DT40 Tdp1-/- hTDP1 cells, no CPT, ATP luminescence, 48 h | AID 686978, 2013 | 15% of 420,000 active; also: potency is read from the fitted curve at half-maximal effect; nearly all actives have a fitted effect of over 55% in size
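A cellular qHTS used chicken DT40 cells lacking endogenous Tdp1 but carrying stably transfected human TDP1. Compounds were applied without camptothecin, and cell growth kinetics were judged by ATP-dependent luminescence after ≥48 hr.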
HT1080-NT tox = kills 2HG-producing HT-1080-NT fibrosarcoma cells | HT-1080-NT fibrosarcoma viability, CellTiter-Glo ATP luminescence, 48 h | Potency, µM (top dose mostly 46.1 µM), without a hit: at the top dose activity, negative = less viability, most hits filed as cytotoxic | 1.6% of 360,000 active;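 also: NT is the 2HG producing partner of a matched IDH1 knockdown line; potency is read from the fitted curve at half-maximal effect; 0% = DMSO-treated cells and -100% = media-only wells without cells; nearly all actives have a fitted effect of over 55% in size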
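HT-1080-NT fibrosarcoma cells (2HG-overproducing), 750 cells/well in RPMI with 5% FBS, dosed after 2 h and incubated 48 h at 37C. CellTiter-Glo luminescence normalized to DMSO and no-cell wells; concentration-response curves fitted and classed.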
IL1B secr inh = blocks inflammasome-driven IL-1 beta release | THP-1 LPS/ATP IL-1B secretion, AlphaLISA, 16 h; hits give low values | activity change, % at 57.5 µM | 4.7% of 360,000 active | AID 743279; in the data active = activity change below about -50%; inconclusive = mostly about -30% to -49%
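THP-1 cells pretreated 1 hr with compounds (up to 57.5 uM final), then stimulated with LPS (250 ng/mL final) plus ATP (1.25 mM final); secreted IL-1B measured by AlphaLISA after 16 hr, decreased signal indicating inhibition.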
* = called active by the depositor; [ ] = another dose, or the depositor's remark. This excerpt belongs to a sample that is enriched for hits. Unless noted, calls follow the shape of the dose curve; as a rule, active = well fitted curve in the direction sought with a large enough effect; inconclusive = small, poorly fitted or top-dose-only effect, or another doubt; inactive = no such curve, though single readings can be large; an effect the other way counts as inactive or inconclusive. Unless noted, % is scaled to controls: 0 for no effect and ±100 for the full control effect.

Cc1cccc(C)c1NC(=O)CNC(=O)Cc1ccccc1[N+](=O)[O-] was read as DT40 TDP1 CPT -0.6%, 12-LOX inh -5.0%, HT1080 IDH1KD tx 13.3%, DT40 TDP1 no CPT -12.3%, HT1080-NT tox 1.4% and IL1B secr inh 3.4.
`O=C(Cn1nnc2ccccc2c1=O)NCc1ccco1` gave DT40 TDP1 CPT -27.8%, 12-LOX inh inconclusive, HT1080 IDH1KD tx -0.9%, DT40 TDP1 no CPT -10.8%, HT1080-NT tox -1.6% and IL1B secr inh -5.4.
CC[N+]1=C(C)C(C)(C)c2cc(C)ccc21 was read as DT40 TDP1 CPT 8.2µM*, 12-LOX inh inconclusive, HT1080 IDH1KD tx 5.17µM*, DT40 TDP1 no CPT 1.64µM*, HT1080-NT tox inconclusive and IL1B secr inh 0.0.
For O=C(Nc1ccc2oc(-c3cccc(I)c3)nc2c1)c1cccc([N+](=O)[O-])c1 the results were 12-LOX inh 4.8%.
Cc1ccc(-c2nc3ccccc3s2)cc1NC(=O)C(C)C was read as 12-LOX inh -1.3%.
`Cc1cc(OCC[N+]2(C)CCCCC2)nc2ccccc12` gave DT40 TDP1 CPT inconclusive, 12-LOX inh -49.2%, HT1080 IDH1KD tx 6.2%, DT40 TDP1 no CPT 20.6µM*, HT1080-NT tox 13.8% and IL1B secr inh 4.4.
For CC(Nc1ccc(F)cc1F)C(=O)NC(=O)NC1CCCCC1 (stereo not given) the results were DT40 TDP1 CPT -1.3%, 12-LOX inh -22.7%, HT1080 IDH1KD tx 0.0%, DT40 TDP1 no CPT -36.1%, HT1080-NT tox -2.8% and IL1B secr inh 32.1.
O=C(C1CCCN(S(=O)(=O)c2ccc(Br)s2)C1)N1CCN(c2ccc(F)cc2)CC1 (stereo not given) was read as DT40 TDP1 CPT 18.4µM*, 12-LOX inh -27.5% and DT40 TDP1 no CPT 11.6µM*.
Screening CCOC(=O)c1ccc(NCc2cccnc2)cc1 returned DT40 TDP1 CPT -12.7%, 12-LOX inh 12.2%, HT1080 IDH1KD tx -0.4%, DT40 TDP1 no CPT -24.1%, HT1080-NT tox 0.0% and IL1B secr inh -6.2.
Screening O=C(CSc1ncc(-c2ccc(F)cc2)n1Cc1ccco1)Nc1ccc2c(c1)OCO2 returned DT40 TDP1 CPT 29.1µM*, 12-LOX inh 33.0%, HT1080 IDH1KD tx -26.1%, DT40 TDP1 no CPT inconclusive, HT1080-NT tox -18.4% and IL1B secr inh -63.8*.
For O=C(C[C@H]1C[C@H](C(=O)N2CCCCC2)[C@@]2(CCc3ccccc3)c3[nH]c4ccc(Cl)cc4c3CCN2C1=O)NCc1ccco1 the results were DT40 TDP1 CPT 7.31µM*, 12-LOX inh inconclusive, HT1080 IDH1KD tx 4.3%, DT40 TDP1 no CPT 8.2µM*, HT1080-NT tox 4.1% and IL1B secr inh -19.4.
`CC12CCC(=O)C=C1C(O)CC1C2CCC2(C)C1CCC2(O)C(=O)CO` (stereo not given) gave DT40 TDP1 CPT inconclusive, 12-LOX inh -4.6%, HT1080 IDH1KD tx -3.2%, DT40 TDP1 no CPT -18.3%, HT1080-NT tox 0.4% and IL1B secr inh 3.7.
For Cc1c(C(=O)N(C)C2CCOC2)sc2ncnc(NCC3(c4ccccc4)CCOCC3)c12 (stereo not given) the results were DT40 TDP1 CPT -20.5%, 12-LOX inh 11.3% and DT40 TDP1 no CPT -23.3%.
O=C(O)c1ccccc1C(=O)N1CCN(Cc2ccc3c(c2)OCO3)CC1 was read as DT40 TDP1 CPT 10.1%, 12-LOX inh -1.0%, HT1080 IDH1KD tx 18.5%, DT40 TDP1 no CPT 24.3%, HT1080-NT tox 18.3% and IL1B secr inh 28.8.
Cc1cc(=O)oc2cc(O)cc(OCc3ccccc3)c12 was read as DT40 TDP1 CPT inconclusive, 12-LOX inh inconclusive, HT1080 IDH1KD tx 10.1%, DT40 TDP1 no CPT 16.4µM*, HT1080-NT tox 9.9% and IL1B secr inh 38.3.
`O=c1c2cc(N3CCOCC3)ccc2[nH]c(=S)n1Cc1ccccc1Cl` gave DT40 TDP1 CPT -6.5%, 12-LOX inh -1.0%, HT1080 IDH1KD tx -9.0%, DT40 TDP1 no CPT -27.9%, HT1080-NT tox -8.6% and IL1B secr inh 19.9.
Screening O=S(=O)(c1cccc(-c2nnc(SCc3nc4ccccc4s3)o2)c1)N1CCOCC1 returned DT40 TDP1 CPT 18.4µM*, 12-LOX inh 6.1%, HT1080 IDH1KD tx 2.0%, DT40 TDP1 no CPT inconclusive, HT1080-NT tox -0.3% and IL1B secr inh -18.5.
For Cc1ccc(C(=O)N2CCNC(=O)C2Cc2ccccc2)c(F)c1 (stereo not given) the results were 12-LOX inh 3.3%.
Screening Cc1cc(C)cc(NC(=O)CC23CC4CC(C2)CC(n2nnc(C)n2)(C4)C3)c1 returned DT40 TDP1 CPT inconclusive, 12-LOX inh -0.1%, HT1080 IDH1KD tx -3.9%, DT40 TDP1 no CPT -13.5%, HT1080-NT tox 3.5% and IL1B secr inh -74.8*.
`COc1ccc(-c2cc(C(=O)NC(C)c3ccccn3)c3ccccc3n2)cc1OC` (stereo not given) gave DT40 TDP1 CPT 23.1µM*, 12-LOX inh inconclusive, HT1080 IDH1KD tx 0.2%, DT40 TDP1 no CPT 20.6µM*, HT1080-NT tox -2.5% and IL1B secr inh -15.2.
Cc1ccccc1C1CC(c2ccc(F)cc2)Nc2nc(N)nn21 (stereo not given) was read as DT40 TDP1 CPT 20.6µM*, 12-LOX inh 486.2%, HT1080 IDH1KD tx 0.5%, DT40 TDP1 no CPT inconclusive, HT1080-NT tox -4.4% and IL1B secr inh -0.4.
Screening CCCCC(C)(O)C/C=C/[C@H]1[C@H](O)CC(=O)[C@@H]1CCCCCCC(=O)OC (stereo not given in full) returned DT40 TDP1 CPT inconclusive and DT40 TDP1 no CPT 1.5µM*.
`CCc1ccc2[nH]c(=O)c(CN(CCN(C)C)C(=O)Nc3ccccc3)cc2c1` gave DT40 TDP1 CPT inconclusive, 12-LOX inh 9.5%, HT1080 IDH1KD tx inconclusive, DT40 TDP1 no CPT inconclusive, HT1080-NT tox inconclusive and IL1B secr inh -58.6*.
Screening CCOC(=O)C1C(=O)C=C(c2ccc(C)cc2)CC1c1cccs1 (stereo not given) returned 12-LOX inh -18.3%.
`N#C/C(=C\c1c[nH]c2ccccc12)C(=O)NC1CCCC1` gave DT40 TDP1 CPT 16.4µM*, 12-LOX inh -4.4%, HT1080 IDH1KD tx 1.9%, DT40 TDP1 no CPT 16.4µM*, HT1080-NT tox -14.5% and IL1B secr inh 0.0.
`O=C(O)c1cn(-c2ccccc2)nc1-c1ccc(F)cc1` gave DT40 TDP1 CPT 1.3%, 12-LOX inh 0.4%, HT1080 IDH1KD tx 20.2%, DT40 TDP1 no CPT 5.7%, HT1080-NT tox 9.7% and IL1B secr inh 14.7.
For Cc1ccsc1C(=O)N1CCC2(CC1)NC(=O)N(Cc1ccccc1)C2=O the results were 12-LOX inh 10.0%.

Source: PubChem BioAssay
